For 65 molecules, outcome results are on record in PubChem BioAssay.

Results with a measured potency or affinity are listed apart. A number with no mark means an inactive call. The source made the active and inactive calls.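 The calls were made as follows, unless noted: active = a dose-response fit showing signal loss, with half-maximal concentration no higher than twice the top tested dose; inconclusive = flat fit between 30% and 70% signal loss, or poor fit; inactive = the rest.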

A short description of assay [1]: HepG2 cell cytotoxicity, dose response, cytotoxicity control, cherry-picks, set 2 (AID 687002).
Assay [2] can be described thus: HeLa cell cytotoxicity, dose response, cytotoxicity control, ATP luminescence, cherry-pick samples (AID 687004;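 active = a fitted half-maximal concentration no higher than twice the top valid tested dose, with signal falling as cells die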).

For the molecule `CCN1C(=S)N[C@@H](c2ccccc2)C(C(=O)OC)=C1C`, the result in assay [1] and in assay [2] was inactive.

In the case of `C[C@H](CO)N1C[C@H](C)[C@@H](CN(C)S(=O)(=O)c2cn(C)cn2)Oc2c(NC(=O)Nc3ccccc3)cccc2C1=O`, the call in assay [1] and in assay [2] was inactive.

For the molecule `Cc1cc(C)c(NC(=O)C2CCCN2CCC(C)C)c(C)c1` (stereo unspecified), the outcome in assay [1] was inactive.

With `COC(=O)C1=C(C)N(Cc2ccccc2)C(=S)NC1c1ccc(Br)cc1` (stereo unspecified), the molecule was classed as inactive in assay [1] and in assay [2].

For `COC(=O)C1=C(C)N(Cc2ccc(F)cc2)C(=S)NC1c1cccc(Br)c1` (stereo unspecified), the molecule was classed as inactive in assay [1] and in assay [2].

With `S=C(Nc1ccccc1Oc1ccccc1)Nc1cccc(Cl)c1Cl`, the result in assay [1] and in assay [2] was inactive.

For `CC(C)c1ccccc1NC(=S)NN(Cc1ccccc1)c1ccccc1`, in assay [1], the result was inactive.

As for `COCC(=O)Nc1ccc2c(c1)C(=O)N(C)C[C@H](OC)[C@@H](C)CN(C(=O)c1ccccc1)[C@@H](C)CO2`, the molecule was called inactive in assay [1] and in assay [2].

As to `COC(=O)C1=C(C)N(Cc2ccc(F)cc2)C(=S)NC1c1ccc(F)cc1` (stereo unspecified), the call in assay [1] was inactive.

For `COc1cc2c(C(=O)N(C)c3cc(Cl)ccc3OC)cn(C)c(=O)c2cc1OC`, the result in assay [1] and in assay [2] was inactive.

With `O=C(NC(=S)Nc1ccccc1N1CCCC1)c1ccccc1[N+](=O)[O-]`, the outcome in assay [1] and in assay [2] was inactive.

In the case of `NC(=S)N/N=C/c1ccc(-c2cc(Cl)ccc2Cl)o1`, the molecule was called inactive in assay [1].

For the molecule `C[C@@H]1CN([C@H](C)CO)C(=O)c2cc(C3=CCCCC3)cnc2O[C@H]1CN(C)C(=O)Cc1cccnc1`, the result in assay [1] and in assay [2] was inactive.

For `COc1ccc(C(=O)NC(=S)Nc2ccccc2N2CCOCC2)cc1[N+](=O)[O-]`, the molecule was classed as inactive in assay [1].

Take `O=C(NC(=S)NCC1COc2ccccc2O1)c1ccc(Cl)cc1` (stereo unspecified): the call in assay [1] and in assay [2] was inactive.

As for `O=C(C1CCOCC1)N1CC[C@@H]2[C@@H](CO)Nc3ccc(Br)cc3[C@@H]21`, the result in assay [1] and in assay [2] was inactive.

Regarding `Cc1ccc(OCCn2c(=S)[nH]c3ccccc32)c(C(C)C)c1`, the molecule was called inactive in assay [1].

With `COc1ccccc1C#Cc1ccc2c(c1)O[C@H](CN(C)C(C)=O)[C@H](C)CN([C@@H](C)CO)S2(=O)=O`, the outcome in assay [1] and in assay [2] was inactive.

In the case of `Cc1cccc2sc(N3CCN(C(=O)c4cccs4)CC3)nc12`, the outcome in assay [1] and in assay [2] was inactive.

In the case of `COC(=O)C1=C(C)N(Cc2ccccc2)C(=S)N[C@H]1c1cccc(F)c1`, the molecule was called inactive in assay [1].

On to `COC(=O)C1=C(C)N(CC(C)C)C(=S)NC1c1ccc(-c2ccccc2)cc1` (stereo unspecified), for which the molecule was called inactive in assay [1].

With `COC(=O)C1=C(C)N(Cc2ccc(Br)cc2)C(=S)NC1c1ccc(OC)cc1` (stereo unspecified), the call in assay [1] and in assay [2] was inactive.

`COC(=O)C1=C(C)N(Cc2ccc(Cl)cc2)C(=S)NC1c1ccc(F)cc1` (stereo unspecified): the call in assay [1] and in assay [2] was inactive.

For `O=C(CSc1ncnc2c1cnn2-c1cccc(Cl)c1)NCC1CCCO1` (stereo unspecified), the outcome in assay [1] and in assay [2] was inactive.

On to `CCOC(=O)NC(=S)Nc1ccc(C(C)(C)C)cc1`, for which the molecule was called inactive in assay [1] and in assay [2].

As for `COC(=O)C1=C(C)N(Cc2ccc(F)cc2)C(=S)NC1c1cccc(F)c1` (stereo unspecified), the molecule was called inactive in assay [1] and in assay [2].

Consider `CCOc1ccc(CNC(=S)NCc2ccc(OCC)cc2)cc1`, for which the call in assay [1] and in assay [2] was inactive.

`COC(=O)C1=C(C)N(Cc2ccccc2)C(=S)NC1c1cccc(Br)c1` (stereo unspecified): the molecule was called inactive in assay [1] and in assay [2].

`C[C@@H]1CN([C@H](C)CO)C(=O)Cc2cc(NC(=O)NC3CCCCC3)ccc2O[C@@H]1CN(C)Cc1ccccc1`: the outcome in assay [1] and in assay [2] was inactive.

`CCC(=O)N(C)C[C@@H]1Oc2cc(C#CC(C)(C)O)ccc2S(=O)(=O)N([C@@H](C)CO)C[C@H]1C`: the result in assay [1] and in assay [2] was inactive.

In the case of `COC(=O)C1=C(C)N(Cc2ccc(Cl)cc2)C(=S)NC1c1cccc(Cl)c1` (stereo unspecified), the outcome in assay [1] was inactive.

As to `COc1ccccc1NC(=S)NCc1ccc(Cl)cc1`, the result in assay [1] and in assay [2] was inactive.

Turning to `COC(=O)C1=C(C)N(Cc2ccc(Cl)cc2)C(=S)NC1c1ccc(OC)cc1` (stereo unspecified), the result in assay [1] and in assay [2] was inactive.

As for `Cc1cc(C(=O)NC(=S)Nc2ccccc2N2CCOCC2)ccc1[N+](=O)[O-]`, the outcome in assay [1] and in assay [2] was inactive.

For the molecule `CCCCNC(=S)N/N=C/c1ccc(C#N)cc1`, the result in assay [1] and in assay [2] was inactive.

Take `S=C(Nc1cccc(Cl)c1)Nc1ccccc1Oc1ccccc1`: the molecule was classed as inactive in assay [1] and in assay [2].

In the case of `COc1ccc(CNC(=S)NCc2ccc(OC)cc2)cc1`, the outcome in assay [1] and in assay [2] was inactive.

For the molecule `O=C(NC(=S)Nc1ccc(Br)cc1)C1CCC1`, the molecule was classed as inactive in assay [1] and in assay [2].

Consider `COc1ccc(N2CCN(C(=O)Cc3cccs3)CC2)cc1`, for which the outcome in assay [1] and in assay [2] was inactive.

Consider `COC(=O)C1=C(C)N(Cc2ccc(F)cc2)C(=S)NC1c1ccccc1` (stereo unspecified), for which the call in assay [1] and in assay [2] was inactive.

Consider `CC=Cc1ccc2n(c1=O)C[C@@H]1[C@@H](CO)[C@H](C(=O)N3CCc4ccccc4C3)N(C(=O)C3CC3)[C@H]21` (mixture of isomers), for which the molecule was called inactive in assay [1] and in assay [2].

As to `O=C(C[C@H]1CC[C@@H]2[C@H](COC[C@@H](O)CN2C(=O)c2cnccn2)O1)NCc1ccc(Oc2ccccc2)cc1`, the outcome in assay [1] and in assay [2] was inactive.

For `COC(=O)C1=C(C)N(Cc2ccc(Br)cc2)C(=S)NC1c1ccccc1` (stereo unspecified), the molecule was called inactive in assay [1] and in assay [2].

Take `Fc1ccccc1NC(=S)NN(Cc1ccccc1)c1ccccc1`: the call in assay [1] and in assay [2] was inactive.

`COc1cccc(NC(=S)NC(=O)Cc2ccc(Cl)cc2)c1`: the result in assay [1] and in assay [2] was inactive.

In the case of `COC(=O)C1=C(C)N(CC(C)C)C(=S)NC1c1cccc(F)c1` (stereo unspecified), the result in assay [1] and in assay [2] was inactive.

Regarding `COC(=O)C1=C(C)N(Cc2ccc(Br)cc2)C(=S)NC1c1cccc(Cl)c1` (stereo unspecified), the result in assay [1] and in assay [2] was inactive.

`COC(=O)C1=C(C)N(Cc2ccccc2)C(=S)NC1c1cccc(OC)c1` (stereo unspecified): the molecule was called inactive in assay [1] and in assay [2].

Consider `COC(=O)C1=C(C)N(Cc2ccccc2)C(=S)NC1c1ccc(Cl)cc1` (stereo unspecified), for which the outcome in assay [1] and in assay [2] was inactive.

Take `COC(=O)C1=C(C)N(Cc2ccc(F)cc2)C(=S)NC1c1cccc(Cl)c1` (stereo unspecified): the outcome in assay [1] and in assay [2] was inactive.

As for `O=C(CN(c1ccc(F)cc1)S(=O)(=O)c1ccccc1)N1CCOCC1`, the result in assay [1] and in assay [2] was inactive.

In the case of `C[C@@H]1CN([C@H](C)CO)S(=O)(=O)c2ccc(C#Cc3ccccn3)cc2O[C@H]1CN(C)Cc1ccccc1`, the molecule was classed as inactive in assay [1] and in assay [2].

With `C[C@H]1CCCCO[C@@H](CN(C)Cc2ccncc2)[C@@H](C)CN([C@@H](C)CO)C(=O)c2cc(NC(=O)Nc3ccccc3)ccc2O1`, the outcome in assay [1] and in assay [2] was inactive.

`COc1ccc(CNC(=S)NCc2ccc(OC(C)C)cc2)cc1`: the outcome in assay [1] and in assay [2] was inactive.

With `COc1ccc(C(=O)NC(=S)Nc2ccccc2N2CCCCC2)cc1[N+](=O)[O-]`, the outcome in assay [1] and in assay [2] was inactive.

Consider `CCCOc1ccc(CNC(=S)NCc2ccc(OC(C)C)cc2)cc1`, for which the call in assay [1] and in assay [2] was inactive.

Regarding `Fc1ccccc1NC(=S)NCCc1cccc(Cl)c1`, the result in assay [1] and in assay [2] was inactive.

For the molecule `S=C(NCCCc1ccccc1)Nc1ccccc1`, the molecule was called inactive in assay [1] and in assay [2].

Regarding `COc1ccccc1NC(=S)NCc1ccccc1Cl`, the result in assay [1] and in assay [2] was inactive.

On to `O=C(N[C@@H]1CC[C@@H](CCn2cc(-c3ccccc3)nn2)O[C@H]1CO)c1cnccn1`, for which the result in assay [1] and in assay [2] was inactive.

For `COc1cccc(NC(=S)N2CCC(Cc3ccccc3)CC2)c1`, the molecule was called inactive in assay [1] and in assay [2].

For the molecule `S=C(Nc1ccccc1)Nc1cc(Cl)ccc1Oc1ccccc1`, the molecule was classed as inactive in assay [1] and in assay [2].

Turning to `Cc1ccc(C(=O)NC(=S)Nc2ccccc2N2CCCC2)cc1[N+](=O)[O-]`, the call in assay [1] and in assay [2] was inactive.

As to `CCCCN1C(=S)NC[C@@H]1Cc1ccccc1`, the molecule was classed as inactive in assay [1] and in assay [2].

Take `O=C(NC(=S)Nc1ccccc1N1CCCC1)c1ccc([N+](=O)[O-])cc1`: the outcome in assay [1] and in assay [2] was inactive.
